# Data: the supplement of paper PMC9262897, “Low-cost anti-mycobacterial drug discovery using engineered E. coli” (Nature Communications, 2022)
# Structures can show the parent of a compound that is named as a salt. ± gives the standard deviation of the averaged measurements.
# What was measured:
# Assay in all cases: growth (OD600 after 10 h); higher = more growth (less inhibition)
# [1] = system: E. coli TESEC Alr+ wild-type control; conditions: compound 0.1 mM; raw OD600 reference: median of DMSO wells 0.241, cell-free background 0.041
# Method: (§1)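 TESEC Mtb Alr E. coli, or the Alr+ wild-type control, in 384-well plates with Prestwick library compounds at 0.1 mM and 1% DMSO, across arabinose induction levels of 1E3 to 1E7 nM. Growth is read as OD600 after 10 h at 37 °C in triplicate biological replicates.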
# E. coli TESEC Mtb Alr [2] = conditions: compound 0.1 mM
# Method: as §1
# E. coli TESEC Mtb Asd = conditions: compound 0.1 mM
# Method: (§2)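 TESEC E. coli strains in which the native enzyme is deleted and replaced by arabinose-inducible Mtb Asd, DapB, CysH or TrpD, each grown in its selective medium. Strains were screened against the Prestwick library at 0.1 mM and 1% DMSO in 384-well format at low and high arabinose induction. Growth is read as OD600 after 10 h in triplicate.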
# E. coli TESEC Mtb DapB = conditions: compound 0.1 mM
# Method: as §2
# E. coli TESEC Mtb Alr [3] = conditions: compound 0.1 mM; remark: listed apart in the source
# Method: (§3)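 TESEC Mtb Alr E. coli (ΔaraC ΔtolC ΔentC Δalr ΔdadX, arabinose-inducible Mtb Alr) or the Alr+ wild-type control strain, grown in defined M9-fructose medium without D-alanine in 96-well plates with Prestwick library compounds at 0.1 mM and 1% DMSO. Low Alr induction is 0.1 µM arabinose and high induction is 10 mM arabinose.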
# [4] = system: E. coli TESEC Alr+ wild-type control; conditions: compound 0.1 mM; raw OD600 reference: median of DMSO wells 0.49, cell-free background 0.052
# Method: as §3
# [5] = arabinose 1000 nM, raw OD600 reference: median of DMSO wells 0.294, cell-free background 0.041
# [6] = arabinose 10000 nM, raw OD600 reference: median of DMSO wells 0.264, cell-free background 0.041
# [7] = arabinose 100000 nM, raw OD600 reference: median of DMSO wells 0.201, cell-free background 0.041
# [8] = arabinose 1000000 nM, raw OD600 reference: median of DMSO wells 0.193, cell-free background 0.041
# [9] = arabinose 10000000 nM, raw OD600 reference: median of DMSO wells 0.146, cell-free background 0.041
# [10] = arabinose induction (level): High, raw OD600 reference: median of DMSO wells 0.331, cell-free background 0.041
# [11] = arabinose induction (level): Low, raw OD600 reference: median of DMSO wells 0.417, cell-free background 0.041
# [12] = arabinose induction (level): High, raw OD600 reference: median of DMSO wells […], cell-free background 0.041
# [13] = arabinose induction (level): Low, raw OD600 reference: median of DMSO wells 0.227, cell-free background 0.041
# [14] = arabinose 100 nM, raw OD600 reference: median of DMSO wells 0.413, cell-free background 0.052
# [15] = arabinose 10000000 nM, raw OD600 reference: median of DMSO wells […], cell-free background 0.052
Structure (SMILES),growth [1],growth (E. coli TESEC Mtb Alr [2]; [5]),growth (E. coli TESEC Mtb Alr [2]; [6]),growth (E. coli TESEC Mtb Alr [2]; [7]),growth (E. coli TESEC Mtb Alr [2]; [8]),growth (E. coli TESEC Mtb Alr [2]; [9]),growth (E. coli TESEC Mtb Asd; [10]),growth (E. coli TESEC Mtb Asd; [11]),growth (E. coli TESEC Mtb DapB; [12]),growth (E. coli TESEC Mtb DapB; [13]),growth (E. coli TESEC Mtb Alr [3]; [14]),growth (E. coli TESEC Mtb Alr [3]; [15]),growth [4]
COCCOC(=O)C1=C(C)NC(C)=C(C(=O)OC(C)C)C1c1cccc([N+](=O)[O-])c1 (configuration not stated) [Nimodipine],0.18 ± 0.017,0.176 ± 0.062,0.0601 ± 0.0043,0.154 ± 0.0027,0.0632 ± 0.0037,0.08053 ± 0.00035,0.274 ± 0.024,0.487 ± 0.0068,0.169 ± 0.016,0.197 ± 0.037,0.404 ± 0.025,0.0716 ± 0.011,
CN(C)CCOC(=O)C(c1ccccc1)C1(O)CCCC1 (configuration not stated) [Cyclopentolate hydrochloride],0.219 ± 0.0068,0.29 ± 0.0093,0.27 ± 0.01,0.183 ± 0.014,0.19 ± 0.018,0.133 ± 0.0078,0.198 ± 0.013,0.334 ± 0.1,0.192 ± 0.021,0.231 ± 0.045,0.4313 ± 0.0024,0.316 ± 0.018,
CO/N=C(\C(=O)N[C@@H]1C(=O)N2C(C(=O)OC(C)OC(C)=O)=C(COC(N)=O)CS[C@H]12)c1ccco1 (some centres not stated) [Cefuroxime axetil],0.148 ± 0.0057,0.115 ± 0.007,0.0663 ± 0.0028,0.124 ± 0.0033,0.166 ± 0.0066,0.158 ± 0.006,0.246 ± 0.023,0.316 ± 0.011,0.196 ± 0.022,0.215 ± 0.057,0.059 ± 0.0076,0.257 ± 0.011,
CC(C)OC(=O)CCC/C=C\C[C@@H]1[C@@H](CC[C@@H](O)CCc2ccccc2)[C@H](O)C[C@@H]1O [Latanoprost],0.0604 ± 0.0021,0.05 ± 0.0017,0.0396 ± 0.0001,0.0525 ± 0.00065,0.04007 ± 0.00012,0.0545 ± 0.0034,0.0525 ± 0.0016,0.05293 ± 0.00021,0.0594 ± 0.0031,0.0554 ± 0.0022,0.314 ± 0.037,0.0658 ± 0.011,
OC(Cn1cncn1)(Cn1cncn1)c1ccc(F)cc1F [Fluconazole],0.2384 ± 0.0019,0.29 ± 0.005,0.276 ± 0.0067,0.187 ± 0.029,0.211 ± 0.0083,0.14 ± 0.0056,0.267 ± 0.015,0.283 ± 0.037,0.195 ± 0.013,0.213 ± 0.032,0.411 ± 0.012,0.357 ± 0.017,
CC[C@H]1OC(=O)[C@H](C)[C@@H](O[C@H]2C[C@@](C)(OC)[C@@H](O)[C@H](C)O2)[C@H](C)[C@@H](O[C@@H]2O[C@H](C)C[C@H](N(C)C)[C@H]2O)[C@](C)(O)C[C@@H](C)CN(C)[C@H](C)[C@@H](O)[C@]1(C)O [Azithromycin],0.04107 ± 0.00015,0.0419 ± 0.0015,0.03977 ± 0.00031,0.0416 ± 0.00058,0.03993 ± 0.00025,0.0413 ± 0.00057,0.0597 ± 0.003,0.0647 ± 0.0021,0.1 ± 0.088,0.0998 ± 0.09,0.05527 ± 0.00032,0.05133 ± 0.00015,
C#CCN[C@@H]1CCc2ccccc21 [Rasagiline],0.224 ± 0.0077,0.281 ± 0.012,0.263 ± 0.011,0.19 ± 0.011,0.194 ± 0.023,0.142 ± 0.0024,0.245 ± 0.065,0.342 ± 0.075,0.186 ± 0.0077,0.243 ± 0.025,0.421 ± 0.011,0.322 ± 0.0094,
CN(C)CCOC(c1ccccc1)c1ccccc1.Cn1c(=O)c2[nH]c(Cl)nc2n(C)c1=O [Dimenhydrinate],0.213 ± 0.0024,0.255 ± 0.012,0.226 ± 0.0081,0.174 ± 0.011,0.134 ± 0.01,0.133 ± 0.0031,0.261 ± 0.044,0.342 ± 0.12,0.174 ± 0.0038,0.197 ± 0.014,0.402 ± 0.008,0.319 ± 0.0044,
CCCN(CCC)C(=O)C(CCC(=O)O)NC(=O)c1ccccc1 (configuration not stated) [Proglumide],0.255 ± 0.0056,0.282 ± 0.036,0.29 ± 0.017,0.22 ± 0.025,0.188 ± 0.0035,0.17 ± 0.0066,0.318 ± 0.075,0.368 ± 0.053,0.205 ± 0.018,0.246 ± 0.019,0.415 ± 0.021,0.376 ± 0.033,
COc1ccccc1N1CCN(CCCCNC(=O)c2ccc3ccccc3c2)CC1,0.149 ± 0.0027,0.179 ± 0.013,0.2704 ± 0.0024,0.195 ± 0.019,0.124 ± 0.0029,0.182 ± 0.0013,0.156 ± 0.0093,0.265 ± 0.013,0.188 ± 0.017,0.2 ± 0.012,0.398 ± 0.0097,0.181 ± 0.024,
COc1cc2c(cc1OC)C(=O)C(CC1CCN(Cc3ccccc3)CC1)C2 (configuration not stated) [Donepezil hydrochloride],0.168 ± 0.0034,0.251 ± 0.0063,0.259 ± 0.0054,0.158 ± 0.0035,0.174 ± 0.013,0.142 ± 0.0099,0.234 ± 0.039,0.4033 ± 0.0016,0.167 ± 0.021,0.199 ± 0.039,0.404 ± 0.011,0.325 ± 0.0069,
COc1cc(-c2ccc(=O)[nH]n2)ccc1OC(F)F [Zardaverine],0.14 ± 0.0036,0.173 ± 0.0042,0.188 ± 0.013,0.17 ± 0.021,0.171 ± 0.0067,0.147 ± 0.0091,0.211 ± 0.014,0.162 ± 0.014,0.16 ± 0.012,0.176 ± 0.018,0.401 ± 0.0082,0.35 ± 0.011,
CCCCc1oc2ccccc2c1C(=O)c1cc(I)c(OCCN(CC)CC)c(I)c1 [Amiodarone hydrochloride],0.263 ± 0.01,0.325 ± 0.0083,0.324 ± 0.0065,0.193 ± 0.0069,0.177 ± 0.0065,0.153 ± 0.0059,0.284 ± 0.017,0.338 ± 0.033,0.185 ± 0.0075,0.227 ± 0.0068,0.424 ± 0.057,0.316 ± 0.044,
CN(C)/N=N/c1[nH]cnc1C(N)=O [Dacarbazine],0.211 ± 0.0036,0.259 ± 0.0098,0.219 ± 0.012,0.197 ± 0.036,0.136 ± 0.0025,0.151 ± 0.0043,0.278 ± 0.036,0.362 ± 0.12,0.181 ± 0.012,0.213 ± 0.033,0.405 ± 0.013,0.296 ± 0.024,
Cc1cccc(C)c1NC(=O)C(C)N (configuration not stated) [Tocainide hydrochloride],0.26 ± 0.0084,0.318 ± 0.0085,0.269 ± 0.0071,0.187 ± 0.014,0.1844 ± 0.0016,0.145 ± 0.0027,0.209 ± 0.016,0.433 ± 0.031,,,0.4 ± 0.015,0.307 ± 0.023,0.483 ± 0.061
CCN(CC)CCNC(=O)c1cc(S(C)(=O)=O)ccc1OC [Tiapride hydrochloride],0.249 ± 0.0035,0.295 ± 0.01,0.263 ± 0.0064,0.213 ± 0.016,0.184 ± 0.0024,0.149 ± 0.0067,0.295 ± 0.057,0.422 ± 0.045,,,0.422 ± 0.011,0.361 ± 0.013,0.481 ± 0.087
CCCC1C(=O)N2C(N(C)C)=Nc3ccc(C)cc3N2C1=O (configuration not stated) [Azapropazone],0.226 ± 0.0057,0.287 ± 0.0066,0.2549 ± 0.002,0.178 ± 0.011,0.158 ± 0.0037,0.134 ± 0.0021,0.195 ± 0.031,0.323 ± 0.064,0.185 ± 0.015,0.206 ± 0.025,0.399 ± 0.013,0.301 ± 0.0094,
